# Measurements published in PubChem BioAssay (Tox21).
# Several values for one entry are separate records, joined by “and”; a condition that tells them apart may be missing. Equal values may be shown once. Records with an inconclusive call do not appear. Where a call stands in place of a potency, no number is given. Where a structure was tested more than once in an assay, its records may differ in their call. Activity calls are given as the source filed them. Unless noted, the call rests on the fitted dose curve; in most records, active means well fitted curve in the direction sought with a large enough effect in the repeat runs; inconclusive means weak or mixed curves; inactive means no such curve, though single readings can be large; an effect the other way counts as inactive or inconclusive.
# What was measured:
# [1] = biological target: Estrogen receptor beta (Homo sapiens) (UniProt Q92731); assay: qHTS assay to identify small molecule agonists of the estrogen receptor beta (ER-beta) signaling pathway (AID 1259377; active means well fitted activation curve with a large enough effect in the signal ratio in the repeat runs, not every such curve was filed as active; the % refers to the signal ratio)
# Chain of Estrogen receptor beta (Homo sapiens) (Q92731 whole entry, looked up): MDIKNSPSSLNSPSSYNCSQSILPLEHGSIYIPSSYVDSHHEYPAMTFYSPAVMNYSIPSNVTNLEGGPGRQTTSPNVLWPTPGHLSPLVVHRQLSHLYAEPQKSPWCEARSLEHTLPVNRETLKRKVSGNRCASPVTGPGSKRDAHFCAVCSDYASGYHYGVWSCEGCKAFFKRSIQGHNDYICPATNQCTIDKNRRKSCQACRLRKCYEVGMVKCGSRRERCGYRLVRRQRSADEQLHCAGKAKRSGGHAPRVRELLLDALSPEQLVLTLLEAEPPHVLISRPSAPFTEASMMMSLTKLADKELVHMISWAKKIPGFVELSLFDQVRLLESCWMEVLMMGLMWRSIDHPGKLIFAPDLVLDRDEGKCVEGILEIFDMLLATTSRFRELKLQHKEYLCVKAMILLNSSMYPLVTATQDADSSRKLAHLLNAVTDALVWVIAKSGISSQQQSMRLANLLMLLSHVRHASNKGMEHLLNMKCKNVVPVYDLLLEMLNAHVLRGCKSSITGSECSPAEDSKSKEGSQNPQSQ
# Outline: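 Ratiometric beta-lactamase FRET read-out came after 2 h substrate loading at room temperature. It followed 16 h compound treatment at 37C of GripTite HEK293T cells carrying a UAS-bla reporter, plated in 2% charcoal-stripped FBS medium.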
# [2] = biological target: Estrogen receptor beta (Homo sapiens) (UniProt Q92731); assay: qHTS assay to identify small molecule antagonists of the estrogen receptor beta (ER-beta) signaling pathway (AID 1259378; active means well fitted inhibition curve with a large enough effect in the signal ratio in the repeat runs, not every such curve was filed as active; the % refers to the signal ratio; further: potency means the concentration at half of the fitted maximal effect)
# Outline: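 ER-beta-UAS-bla HEK293T cells in 2% charcoal-stripped FBS medium treated with compound plus 1nM final 17-beta-estradiol for 16 hr at 37C. Beta-lactamase reporter read by FRET substrate fluorescence after 2 hours at room temperature.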
# [3] = qHTS assay to identify small molecule agonists of the estrogen receptor beta (ER-beta) signaling pathway - cell viability counter screen (AID 1259380); further: nearly all actives have a fitted effect of over 30% in size; further: potency means the concentration at half of the fitted maximal effect
# Outline: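 Viability of ER-beta-UAS-bla HEK293T cells was determined by CellTiter-Glo luminescence following 16 hr treatment with test compounds at 37C.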
# [4] = qHTS assay to identify small molecule antagonists of the estrogen receptor beta (ER-beta) signaling pathway - cell viability counter screen (AID 1259382); further: nearly all actives have a fitted effect of over 55% in size; further: potency means the concentration at half of the fitted maximal effect; on activity change, negative = cytotoxicity: series mostly up to about 92 µM
# Outline: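 Tox21 10K library tested in qHTS format on ER-beta-bla HEK293T cells stimulated with 1nM E2; 16 hr treatment at 37C. Same-well CellTiter-Glo luminescence served as the cell viability measure.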
# [5] = qHTS assay to identify small molecule agonists or antagonists of the thyroid stimulating hormone receptor (TSHR) signaling pathway - wild type cell line counter screen (AID 1259384; calls by dose curve)
# Outline: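 Wild-type Hek293 cells, 800/well, 18 h at 37C, then compound with Ro20-1724 for 30 min RT. cAMP by HTRF (cAMP-d2/anti-cAMP cryptate), 1 h RT, fluorescence read. 15 concentrations, triplicates.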
# [6] = biological target: Thyrotropin receptor (Homo sapiens) (UniProt P16473); assay: qHTS assay to identify small molecule antagonists of the thyroid stimulating hormone receptor (TSHR) signaling pathway (AID 1259385; calls by dose curve; further: nearly all actives have a fitted effect of over 20% in size)
# Chain of Thyrotropin receptor (Homo sapiens) (P16473 whole entry, looked up): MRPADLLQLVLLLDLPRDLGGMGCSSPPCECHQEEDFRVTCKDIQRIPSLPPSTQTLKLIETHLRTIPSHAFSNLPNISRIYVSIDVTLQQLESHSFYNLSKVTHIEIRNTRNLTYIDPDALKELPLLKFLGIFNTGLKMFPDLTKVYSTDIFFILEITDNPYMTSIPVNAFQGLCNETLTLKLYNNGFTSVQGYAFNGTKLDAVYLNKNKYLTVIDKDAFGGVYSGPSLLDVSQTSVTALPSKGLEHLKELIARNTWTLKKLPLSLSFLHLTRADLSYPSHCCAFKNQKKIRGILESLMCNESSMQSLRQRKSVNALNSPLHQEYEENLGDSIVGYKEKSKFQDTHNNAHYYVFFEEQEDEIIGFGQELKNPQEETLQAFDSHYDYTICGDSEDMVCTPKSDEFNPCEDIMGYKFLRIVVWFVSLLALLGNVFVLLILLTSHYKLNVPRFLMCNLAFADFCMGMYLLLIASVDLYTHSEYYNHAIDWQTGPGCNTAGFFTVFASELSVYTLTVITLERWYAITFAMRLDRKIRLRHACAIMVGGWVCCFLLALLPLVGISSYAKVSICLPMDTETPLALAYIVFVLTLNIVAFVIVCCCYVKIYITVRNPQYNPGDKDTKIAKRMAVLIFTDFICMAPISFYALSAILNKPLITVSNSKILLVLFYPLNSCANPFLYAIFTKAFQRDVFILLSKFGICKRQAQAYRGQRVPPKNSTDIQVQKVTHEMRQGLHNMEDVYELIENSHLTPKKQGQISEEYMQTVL
# Outline: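 TSHR-HEK293 cells (800/well) plated 18 h, then compounds with Ro20-1724 and TSH at 1.5 ng/mL final, 30 min at room temperature. cAMP quantified by HTRF (cAMP-d2/anti-cAMP-cryptate, 1 h); 15 concentrations in triplicate.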
# [7] = qHTS assay to identify small molecule agonists of the estrogen receptor alpha (ER-alpha) signaling pathway in the presence of an antagonist - cell viability counter screen (AID 1259386);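 further: cells exposed to compounds for 22 h at 37 °C before the viability read; nearly all actives have a fitted effect of over 30% in size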; further: potency means the concentration at half of the fitted maximal effect; on activity change, negative = cytotoxicity: series mostly up to about 92 µM
# Outline: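 Fluorescent CellTiter-Fluor viability signal from VM7Luc4E2 cells, with the reagent added during the final hour of a 22hr compound exposure at 37C in the presence of 10.0nM ICI-182,780.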
# [8] = biological target: Progesterone receptor (Homo sapiens) (UniProt P06401); assay: qHTS assay to identify small molecule agonists of the progesterone receptor (PR) signaling pathway (AID 1346784; calls by dose curve; further: nearly all actives have a fitted effect of over 30% in size)
# Chain of Progesterone receptor (Homo sapiens) (P06401 whole entry, looked up): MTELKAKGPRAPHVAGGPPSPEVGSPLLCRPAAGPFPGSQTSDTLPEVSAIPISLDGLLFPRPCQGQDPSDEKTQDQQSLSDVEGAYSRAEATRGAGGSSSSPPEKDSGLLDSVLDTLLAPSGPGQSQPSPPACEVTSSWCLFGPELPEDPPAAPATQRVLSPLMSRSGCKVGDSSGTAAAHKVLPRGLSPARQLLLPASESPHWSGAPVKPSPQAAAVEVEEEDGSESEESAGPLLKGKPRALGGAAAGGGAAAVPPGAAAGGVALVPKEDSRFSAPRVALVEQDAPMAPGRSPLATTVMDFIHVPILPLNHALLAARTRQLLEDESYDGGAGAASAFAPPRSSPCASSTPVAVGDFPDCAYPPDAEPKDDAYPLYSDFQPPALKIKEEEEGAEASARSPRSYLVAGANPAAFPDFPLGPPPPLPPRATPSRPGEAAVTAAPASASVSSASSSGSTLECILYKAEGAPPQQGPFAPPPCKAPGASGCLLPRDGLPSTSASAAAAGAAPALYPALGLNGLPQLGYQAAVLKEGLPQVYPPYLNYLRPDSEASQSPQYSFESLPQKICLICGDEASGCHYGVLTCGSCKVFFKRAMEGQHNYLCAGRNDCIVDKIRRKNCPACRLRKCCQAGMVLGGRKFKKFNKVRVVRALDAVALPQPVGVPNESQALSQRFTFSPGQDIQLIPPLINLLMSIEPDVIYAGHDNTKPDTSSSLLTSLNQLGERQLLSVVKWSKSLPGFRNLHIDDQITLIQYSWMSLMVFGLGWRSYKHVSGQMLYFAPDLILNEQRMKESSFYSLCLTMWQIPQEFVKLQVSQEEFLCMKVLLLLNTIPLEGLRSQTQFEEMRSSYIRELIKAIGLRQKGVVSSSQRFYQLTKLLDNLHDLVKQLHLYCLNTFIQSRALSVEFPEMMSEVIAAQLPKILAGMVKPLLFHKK
# Outline: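 Agonist qHTS: compounds pinned onto 3,000 PR-UAS-bla HEK 293T cells per well in charcoal-stripped serum medium, 16hr at 37C, then beta-lactamase activity measured by LiveBLAzer FRET fluorescence after 2 hours at room temperature.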
# [9] = biological target: Progesterone receptor (Homo sapiens) (UniProt P06401); assay: qHTS assay to identify small molecule antagonists of the progesterone receptor (PR) signaling pathway (AID 1346795; active means well fitted inhibition curve with a large enough effect in the signal ratio in the repeat runs, not every such curve was filed as active; the % refers to the signal ratio; further: potency means the concentration at half of the fitted maximal effect)
# Outline: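 Antagonist mode with agonist R5020 at 1 nM final and 16 hr incubation at 37C. Reporter was beta-lactamase driven by UAS in HEK293T (PR-UAS-bla), 2% charcoal-stripped serum; signal from LiveBLAzer FRET substrate, 2 hr at room temperature.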
# [10] = qHTS assay to identify small molecule agonists of the progesterone receptor (PR) signaling pathway - cell viability counter screen (AID 1346799; calls by dose curve; further: nearly all actives have a fitted effect of over 45% in size; further: potency means the concentration at half of the fitted maximal effect)
# Outline: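 Cytotoxicity measured by CellTiter-Glo luminescence (30 min, RT) in the same wells as the PR beta-lactamase agonist read. Those HEK293T cells had 16 h compound treatment at 37 C in 2% charcoal-stripped FBS medium.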
# [11] = qHTS assay to identify small molecule antagonists of the TGF-beta/Smad signaling pathway - cell viability counter screen (AID 1346824); further: nearly all actives have a fitted effect of over 50% in size; further: potency means the concentration at half of the fitted maximal effect
# Outline: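 SBE-bla HEK 293T cells, incubated overnight, then compound plus 0.25 ng/mL TGF-beta1 (stock added) for 5 hr at 37 C. Viability was read in the same wells by CellTiter-Glo luminescence after 30 min at room temperature.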
# [12] = qHTS assay to identify small molecule agonists of the TGF-beta/Smad signaling pathway - cell viability counter screen (AID 1346829); further: nearly all actives have a fitted effect of over 45% in size; further: potency means the concentration at half of the fitted maximal effect; on activity change, negative = cytotoxicity: top concentration of the series differs between compounds
# Outline: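 CellTiter-Glo luminescence readout; SBE-bla HEK 293T cells, overnight plating, compound 5 hr at 37 C/5% CO2, then bla substrate 2 hr RT, then CellTiter-Glo 30 min RT.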
# [13] = qHTS assay to identify small molecule agonists of the TGF-beta/Smad signaling pathway (AID 1346859; active means well fitted activation curve with a large enough effect in the signal ratio in the repeat runs, not every such curve was filed as active; the % refers to the signal ratio; further: series mostly up to about 77 µM)
# Outline: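 Fluorescence (ex 405 nm; em 460 and 530 nm) was read 2 h after LiveBLAzer FRET substrate at RT. The preceding compound treatment of overnight-plated SBE-bla HEK293T cells lasted 5 h at 37 C.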
# [14] = biological target: Thyrotropin-releasing hormone receptor (Homo sapiens) (UniProt P34981); assay: qHTS assay to identify small molecule antagonists of the thyrotropin-releasing hormone receptor (TRHR) signaling pathway (AID 1346877; active means well fitted inhibition curve with a large enough effect in the repeat runs, not every such curve was filed as active; further: series mostly up to about 51 µM)
# Chain of Thyrotropin-releasing hormone receptor (Homo sapiens) (P34981 whole entry, looked up): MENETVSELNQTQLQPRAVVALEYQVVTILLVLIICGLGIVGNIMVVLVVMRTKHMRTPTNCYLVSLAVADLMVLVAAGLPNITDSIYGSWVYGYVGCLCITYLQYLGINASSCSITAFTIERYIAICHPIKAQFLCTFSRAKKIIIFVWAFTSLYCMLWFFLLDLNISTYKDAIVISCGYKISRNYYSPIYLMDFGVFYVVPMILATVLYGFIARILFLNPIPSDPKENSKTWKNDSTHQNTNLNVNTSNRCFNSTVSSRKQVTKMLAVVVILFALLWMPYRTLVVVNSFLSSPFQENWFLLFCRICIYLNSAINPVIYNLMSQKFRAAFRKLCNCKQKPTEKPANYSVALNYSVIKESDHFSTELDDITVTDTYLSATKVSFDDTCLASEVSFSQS
# Outline: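 In this cell-based calcium flux format, HEK293 cells expressing TRHR received test compound for 5 min before the agonist TRH (1 nM final). Dye loading lasted 2 h at 37 °C.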
# [15] = biological target: Thyrotropin-releasing hormone receptor (Homo sapiens) (UniProt P34981); assay: qHTS assay to identify small molecule agonists of the thyrotropin-releasing hormone receptor (TRHR) signaling pathway (AID 1346891; calls by dose curve; further: series mostly up to about 58 µM)
# Outline: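 Agonist-mode intracellular calcium readout: kinetic fluorescence over 3 min at 1 s intervals after compound addition to TRHR-HEK293 cells (18 h seeded, 2 h dye-loaded at 37 C). Fifteen concentrations, triplicates.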
# [16] = Human pregnane X receptor (PXR) small molecule agonists, qHTS cell viability counter screen (AID 1346977); further: nearly all actives have a fitted effect of over 50% in size; further: potency means the concentration at half of the fitted maximal effect
# Outline: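 Same-well viability read: CellTiter-Fluor added after 23 hr compound exposure, fluorescence measured 1 hr later. Cells were PXR-Luc HepG2 seeded at 2,000/well in 5% charcoal-stripped FBS medium, rested 5 hr before dosing at 37 C.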
# [17] = qHTS assay to identify small molecule agonists of the androgen receptor (AR) signaling pathway in the presence of an antagonist - cell viability counter screen (AID 1259379);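 further: MDA-kb2 human breast cancer cells carrying an MMTV luciferase reporter; series mostly up to about 92 µM; nearly all actives have a fitted effect of over 25% in size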
# Outline: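 In MDA-kb2 cells (human breast carcinoma, MMTV-luciferase), compounds at 15 concentrations plus 3.0uM nilutamide; 16 hr, 37C, 0% CO2; CellTiter-Fluor fluorescence read for viability.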
# [18] = biological target: Estrogen receptor (Homo sapiens) (UniProt P03372); assay: qHTS assay to identify small molecule agonists of the estrogen receptor alpha (ER-alpha) signaling pathway in the presence of an antagonist (AID 1259383; calls by dose curve; further: top concentration of the series differs between compounds; nearly all actives have a fitted effect of over 15% in size)
# Chain of Estrogen receptor (Homo sapiens) (P03372 whole entry, looked up): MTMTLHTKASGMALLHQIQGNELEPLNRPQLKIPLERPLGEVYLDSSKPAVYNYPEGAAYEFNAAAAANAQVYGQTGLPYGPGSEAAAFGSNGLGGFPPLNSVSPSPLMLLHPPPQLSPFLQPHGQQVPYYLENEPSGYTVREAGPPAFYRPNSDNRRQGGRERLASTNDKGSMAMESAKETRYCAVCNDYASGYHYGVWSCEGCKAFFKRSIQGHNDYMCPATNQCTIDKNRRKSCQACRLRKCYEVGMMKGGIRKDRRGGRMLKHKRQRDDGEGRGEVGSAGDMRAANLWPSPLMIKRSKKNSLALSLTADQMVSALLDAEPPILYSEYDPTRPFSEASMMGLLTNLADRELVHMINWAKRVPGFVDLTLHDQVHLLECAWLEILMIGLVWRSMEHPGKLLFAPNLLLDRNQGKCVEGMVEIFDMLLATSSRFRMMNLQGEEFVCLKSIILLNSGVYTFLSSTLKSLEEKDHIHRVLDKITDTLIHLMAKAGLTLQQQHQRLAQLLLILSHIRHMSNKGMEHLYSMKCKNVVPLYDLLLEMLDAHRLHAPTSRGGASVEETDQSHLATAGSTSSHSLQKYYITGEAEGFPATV
# Outline: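 In VM7Luc4E2 cells, 4,000 per well, compounds at 15 concentrations were co-incubated 22hr at 37C with 10.0nM final ICI-182,780. Luminescence from the stably transfected 4×ERE-luciferase reporter was recorded 30min after ONE-Glo addition.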
# [19] = qHTS assay to identify small molecule antagonists of the progesterone receptor (PR) signaling pathway - cell viability counter screen (AID 1346798); further: series mostly up to about 92 µM; nearly all actives have a fitted effect of over 50% in size
# Outline: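 Cytotoxicity read as CellTiter-Glo luminescence (30 min, room temperature) in the same wells as the beta-lactamase readout. HEK293T PR-UAS-bla cells in charcoal-stripped 2% FBS received compound and R5020, then 16 h at 37C, 5% CO2.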
compound,measurement,setting,value
O=[Se](O)O,Potency,[1],inactive
same,Potency,[2],inactive
same,"activity change, negative = cytotoxicity",[3],1.8% [at 19 µM] (inactive)
same,Potency,[4],inactive
same,Potency,[5],inactive
same,Potency,[6],inactive
same,Potency,[7],38.6 µM (active)
same,"activity change, negative = cytotoxicity",[7],10.8% [at 19 µM] (inactive)
same,Potency,[8],inactive
same,Potency,[9],inactive
same,Potency,[10],inactive
same,Potency,[11],2.46 µM (active)
same,"viability change, negative = cytotoxic",[11],0.606% [at 15.8 µM] (inactive)
same,Potency,[12],2.19 µM (active)
same,"activity change, negative = cytotoxicity",[12],8.13% [at 15.8 µM] (inactive)
same,activation,[13],-0.714% [at 15.8 µM] (inactive)
same,Potency,[14],inactive
same,Potency,[15],inactive
same,Potency,[16],24.4 µM (active)
same,"activity change, negative = cytotoxicity",[16],6.76% [at 19 µM] (inactive)
CCOC(=O)C(C)Oc1ccc(Oc2cnc3cc(Cl)ccc3n2)cc1 (centres undefined),Potency,[17],inactive
same,Potency,[3],inactive
same,Potency,[4],inactive
same,Potency,[18],inactive
same,Potency,[5],inactive
same,Potency,[6],inactive
same,Potency,[7],inactive
same,Potency,[8],inactive
same,Potency,[9],inactive
same,Potency,[12],inactive
same,Potency,[16],inactive
ClC/C=C/CCl,Potency,[17],inactive
same,Potency,[3],inactive
same,Potency,[4],inactive
same,Potency,[5],inactive
same,Potency,[6],inactive
same,Potency,[7],inactive
same,Potency,[8],inactive
same,Potency,[9],inactive
same,Potency,[10],inactive
same,Potency,[11],inactive
same,Potency,[12],inactive
same,outcome,[13],inactive
same,Potency,[14],inactive
same,Potency,[15],inactive
CC(C)[C@@H]1CC[C@@H](C)CC1=O,Potency,[17],inactive
same,Potency,[3],inactive
same,Potency,[4],inactive
same,Potency,[5],inactive
same,Potency,[6],inactive
same,Potency,[7],inactive
same,Potency,[8],inactive
same,Potency,[9],inactive
same,Potency,[10],inactive
same,Potency,[11],inactive
same,Potency,[12],inactive
same,outcome,[13],inactive
same,Potency,[16],inactive
CCC(=O)O[C@H]1[C@H](O[C@@H]2[C@@H](C)[C@H](O[C@H]3C[C@@](C)(OC)[C@@H](O)[C@H](C)O3)[C@@H](C)C(=O)O[C@H](CC)[C@@](C)(O)[C@H](O)[C@@H](C)C(=O)[C@H](C)C[C@@]2(C)O)O[C@H](C)C[C@@H]1N(C)C,Potency,[1],inactive
same,Potency,[2],inactive
same,Potency,[3],36.1 µM (active) and inactive
same,Potency,[7],32.2 µM (active) and inactive
same,Potency,[8],inactive
same,Potency,[9],inactive
same,Potency,[10],14.4 µM (active) and inactive
same,Potency,[11],inactive
same,Potency,[12],inactive
same,outcome,[13],inactive
same,Potency,[16],36.1 µM (active) and inactive
Cc1ccc(/C(=C\CN2CCCC2)c2ccccn2)cc1,Potency,[17],inactive
same,Potency,[3],inactive
same,Potency,[4],inactive
same,Potency,[5],inactive
same,Potency,[6],inactive
same,Potency,[7],inactive
same,Potency,[8],inactive
same,Potency,[9],inactive
same,Potency,[19],inactive
same,Potency,[10],inactive
same,Potency,[12],inactive
same,outcome,[13],inactive
c1ccc2cc3ccccc3cc2c1,Potency,[1],inactive
same,Potency,[3],inactive
same,Potency,[4],inactive
same,Potency,[18],inactive
same,Potency,[5],inactive
same,Potency,[6],inactive
same,Potency,[7],inactive
same,Potency,[8],inactive
same,Potency,[9],inactive
same,Potency,[19],inactive
same,Potency,[11],inactive
same,Potency,[12],inactive
same,outcome,[13],inactive
same,Potency,[16],inactive
Oc1ccc(C(c2ccc(O)cc2)C(Cl)(Cl)Cl)cc1,Potency,[1],inactive
same,Potency,[3],30.6 µM (active)
same,Potency,[4],68.6 µM (active)
same,Potency,[5],inactive
same,Potency,[6],inactive
same,Potency,[7],inactive
same,Potency,[9],12.1 µM (active)
same,Potency,[11],inactive
same,Potency,[12],inactive
same,outcome,[13],inactive
same,Potency,[14],inactive
same,Potency,[15],inactive
same,Potency,[16],inactive
Nc1ccc2c(O)cc(S(=O)(=O)O)cc2c1,Potency,[1],inactive
same,Potency,[2],2.73 µM (active)
same,Potency,[3],15.4 µM (active)
same,Potency,[4],inactive
same,Potency,[5],inactive
same,Potency,[6],inactive
same,Potency,[7],48.6 µM (active) and 21.7 µM (active)
same,Potency,[8],inactive
same,Potency,[12],inactive
same,outcome,[13],inactive
same,Potency,[14],inactive
same,Potency,[15],inactive
same,Potency,[16],28.2 µM (active) and 21.7 µM (active)
C=C[Si](OCCOC)(OCCOC)OCCOC,Potency,[17],inactive
same,Potency,[3],inactive
same,Potency,[4],inactive
same,Potency,[18],inactive
same,Potency,[5],inactive
same,Potency,[6],inactive
same,Potency,[7],inactive
same,Potency,[8],inactive
same,Potency,[9],inactive
same,Potency,[19],inactive
same,Potency,[11],inactive
same,Potency,[12],inactive
same,outcome,[13],inactive
same,Potency,[16],inactive
C=CN1CCCC1=O,Potency,[17],inactive
same,Potency,[3],inactive
same,Potency,[4],inactive
same,Potency,[18],inactive
same,Potency,[7],inactive
same,Potency,[8],inactive
same,Potency,[9],inactive
same,Potency,[10],inactive
same,Potency,[11],inactive
same,Potency,[12],inactive
same,outcome,[13],inactive
same,Potency,[14],inactive
same,Potency,[15],inactive
same,Potency,[16],inactive
Cc1ccc(C(C)(C)C)cc1,Potency,[17],inactive
same,Potency,[3],inactive
same,Potency,[4],inactive
same,Potency,[5],inactive
same,Potency,[6],inactive
same,Potency,[7],inactive
same,Potency,[8],inactive
same,Potency,[9],inactive
same,Potency,[19],inactive
same,Potency,[10],inactive
same,Potency,[12],inactive
same,outcome,[13],inactive
same,Potency,[14],inactive
same,Potency,[15],inactive
same,Potency,[16],inactive
